In PubChem BioAssay (Tox21) one finds outcome and fluorescence, % of fluorescent control data, which are given here for 40 compounds.

A number with no mark means an inactive call. Calls of active or inactive are those of the source. Calls follow the shape of the dose curve; as a rule, active = well fitted curve in the direction sought with a large enough effect in the repeat runs; inconclusive = weak or mixed curves; inactive = flat fitted curve, though single readings scatter.
% is scaled to controls: 0 for no effect and ±100 for the full control effect.

The assay in a line: qHTS assay to test for compound auto fluorescence at 590 nm (red) in HEK293 cell free culture (AID 720683). Conditions: cell-free medium autofluorescence, Ex540/Em590 red; series mostly up to 91.3 µM. The source says: U.S. Tox21 Program National Center for Advancing Translational Sciences [NCATS] NIH Chemical Genomics Center [NCGC] U.S. Environmental Protection Agency [EPA] National Institutes of Environmental Health Sciences [NIEHS] National Toxicology Program [NTP] U.S. Food and Drug Administration [FDA] Tox21 Assay Overview: Compound auto fluorescence often interferes with screening of the compound library against various biological targets and signaling pathways. Some of these compounds may have fluorophoric properties. Such properties may interfere with the assay outputs resulting in false positives and/or negatives. To decrease such complications and ensure the compound activities are relevant in terms of biological response, the Tox21 10K compound library was screened for auto fluorescence. From the fluorophores used as reporter signals in our screening assays, the auto fluorescence equivalencies of compounds against three fluorophores have been evaluated: Triamterene, Fluorescein and Rose Bengal sodium for blue, green and red fluorescence, respectively. The fluorescence intensities were measured using Excitation/Emission wavelengths at 405/460nm, 485/535nm and 540/590nm for blue, green and red labels, respectively. This assay includes the red fluorescence data.
Tox21 Assay Protocol Summary: 5 uL of culture medium (DMEM containing 10% FBS) per well was dispensed into black wall/clear bottom 1536-well plates using a Multidrop Combi Dispenser (ThermoFisher Scientific, Waltham, MA). After 23 nL compound or DMSO vehicle was transferred into assay plate by a pintool work station (Kalypsys, San Diego, CA), fluorescence intensities in the assay plates were measured by an Envision (PerkinElmer, Shelton, CT) plate reader using three labels for measuring blue, green and red fluorescence at […] 460, 535 and 590nm respectively.
On the technique in general: qHTS replaces the single test concentration by a dilution series.
For `C[C@]1(Cn2ccnn2)[C@H](C(=O)O)N2C(=O)C[C@H]2S1(=O)=O`, the outcome was inactive.
On to `CC(C)c1nc(CN(C)C(=O)N[C@H](C(=O)N[C@@H](Cc2ccccc2)C[C@H](O)[C@H](Cc2ccccc2)NC(=O)OCc2cncs2)C(C)C)cs1`, for which the result was inactive.
The same measure, in the same setting: for `CN1CC(=O)N2[C@H](c3ccc4c(c3)OCO4)c3[nH]c4ccccc4c3C[C@@H]2C1=O` the value was “inactive”.
Turning to `CN1C(C(=O)Nc2ccccn2)=C(O)c2sccc2S1(=O)=O`, the fluorescence, % of fluorescent control was 0.306% [at 18.6 µM].
Consider `CC(C)=CCC/C(C)=C/CC/C(C)=C/CCC(=O)OC/C=C(\C)CCC=C(C)C`, for which the result was inactive.
`Clc1ccc(Nc2nnc(Cc3ccncc3)c3ccccc23)cc1`: the compound was called inactive.
On the same count and under the same terms, the result for `Cc1ccc(OC(=O)c2ccccc2O)cc1` reads “inactive”; that for `CCCCCCCCCI`, “inactive”; that for `Cc1cc2c(OCC(CNC(C)(C)C)OC(=O)c3ccccc3)cccc2[nH]1` (stereo not given), “inactive”.
Still for that read-out and setting: the result for `CC(C)COCC(CN(Cc1ccccc1)c1ccccc1)N1CCCC1` (stereo not given) reads “inactive”; that for `CC1CC(C)C(=O)C1=O` (stereo not given), “inactive”; that for `CCCCCC[C@@H](O)C/C=C\CCCCCCCC(=O)OCC(O)CO` (stereo not given in full), “inactive”.
The same measure, in the same setting: for `CC[C@]1(O)C[C@H]2CN(CCc3c([nH]c4ccccc34)[C@@](C(=O)OC)(c3cc4c(cc3OC)N(C=O)[C@H]3[C@@](O)(C(=O)OC)[C@H](OC(C)=O)[C@]5(CC)C=CCN6CC[C@]43[C@@H]65)C2)C1` the value was “inactive”; for `O=C(Cn1ccnc1[N+](=O)[O-])NCCO`, “inactive”.
As for `CCC1NC(=O)c2cc(S(N)(=O)=O)c(Cl)cc2N1` (stereo not given), the fluorescence, % of fluorescent control was -0.121% [at 18.6 µM].
For `Nc1cccc2c1CN(C1CCC(=O)NC1=O)C2=O` (stereo not given), the compound was called inactive.
On the same count and under the same terms, the result for `CN1C(=O)N(c2ccccc2Br)Cc2cnc(Nc3ccc4c(c3)OCC(CO)O4)nc21` (stereo not given) reads “inactive”; that for `Cc1cc(=O)c2c(O)c3c(O)cc(=O)c4c3c3c(cc(O)c1c23)C(C)(C)C=4O`, “inactive”; that for `CCC1CO1` (stereo not given), “inactive”.
`Oc1ccc(Cl)c2cccnc12`: the compound was classed as inactive.
Still for that read-out and setting: for `C[C@@]12CCC[C@H]1[C@@H]1CC[C@H]3C[C@@H](O)CC[C@]3(C)[C@H]1CC2` the value was “inactive”; for `O=C(O)CCCCCCCCCCCBr`, “inactive”.
Turning to `C=C1c2cccc(O)c2C(O)=C2C(=O)[C@]3(O)C(O)=C(C(N)=O)C(=O)[C@@H](N(C)C)[C@@H]3[C@@H](O)[C@H]12`, the fluorescence, % of fluorescent control is 0.464% [at 18.6 µM].
Regarding `O=c1[nH]ncc2ccccc12`, the call was inactive.
`O=C(OC(=O)c1ccccc1)c1ccccc1`: the call was inactive.
With `CC(=O)NC1(c2cccc(F)c2)CCN(CC[C@@]2(c3ccc(Cl)c(Cl)c3)CN(c3ccccc3)C(=O)CO2)CC1`, the result was inactive.
Still for that read-out and setting: the result for `COc1cc(C(=O)NCCCCCC(=O)O)cc(OC)c1OC` reads “inactive”; that for `NC1[C@H]2CN(c3nc4c(cc3F)c(=O)c(C(=O)O)cn4-c3ccc(F)cc3F)C[C@@H]12` (stereo not given in full), “inactive”.
Still for that read-out and setting: for `CCCCCCCCN` the value was “inactive”; for `Cc1ccccc1S`, “inactive”; for `Cc1cc(O)ccc1O`, “inactive”.
As for `Clc1cc(Cl)nc(Cl)n1`, the result was inactive.
Take `CC=C(Cl)Cl`: the compound was called inactive.
Still for that read-out and setting: the result for `CO/N=C(/C(=O)N[C@@H]1C(=O)N2C(C(=O)O)=C(COC(N)=O)CS[C@H]12)c1ccco1` reads “inactive”; that for `C=C(C)CCCC(C)CCO` (stereo not given), “inactive”; that for `Brc1cc(Br)c(Oc2cc(Br)c(Br)cc2Br)cc1Br`, “inactive”.
Same read-out and setting: the result for `COc1ccccc1N1CCN(CCCCNC(=O)c2ccc(-c3ccc(C(C)=O)cc3)cc2)CC1` reads “inactive”.
Turning to `O=C1C(=O)c2ccccc2C(O)=C1C1CCC(c2ccc(Cl)cc2)CC1` (stereo not given), the fluorescence, % of fluorescent control was 0.0147% [at 18.6 µM].
As for `O=c1[nH]c2ccc(Cl)cc2o1`, the result was inactive.
Same read-out and setting: for `CCC(C)COC(C)=O` (stereo not given) the value was “inactive”.
